Test results as given in PubChem BioAssay (EPA / NIEHS).
The source made the active and inactive calls. The calls were made as follows: active = hit-call score of the fitted dose curve at least 0.9, where 1 is the maximum; inactive = score below 0.9.

Tests used:
Conditions in all cases: mRNA level, 48 h; actives raise or lower the signal
[1] = read-out: Glutamate-cysteine ligase catalytic (GCLC), GCLC (gene 2729); assay: LTEA_HepaRG_GCLC: Life Technologies and Expression Analysis (LTEA) Assay for Glutamate-cysteine ligase catalytic (GCLC) using HepaRG (AID 2283498)
In short: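 HepaRG, 48 h exposure, 8-pt half-log series from 100 uM, 0.5% DMSO vehicle; TaqMan qRT-PCR for GCLC mRNA, housekeeping-normalized; bidirectional curve fit vs DMSO baseline.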

[2] = read-out: growth arrest and DNA damage 45 (GADD45G), GADD45G (gene 10912); assay: LTEA_HepaRG_GADD45G: Life Technologies and Expression Analysis (LTEA) Assay for growth arrest and DNA damage 45 (GADD45G) using HepaRG (AID 2283499)
In short: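 Differentiated human HepaRG cells, 48 h post-plating, exposed 48 h in serum-free induction medium to 8 half-log concentrations (top 100 uM, 0.5% DMSO) in duplicate. GADD45G mRNA measured by Fluidigm TaqMan qRT-PCR, normalized to ACTB, GAPDH, POLR2A; bidirectional fit versus DMSO.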

[3] = read-out: Glutamate-cysteine ligase regulatory (GCLM), GCLM (gene 2730); assay: LTEA_HepaRG_GCLM: Life Technologies and Expression Analysis (LTEA) Assay for Glutamate-cysteine ligase regulatory (GCLM) using HepaRG (AID 2283500)
In short: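 Endpoint is GCLM transcript level by qRT-PCR, normalized to three housekeeping genes, after 48 h chemical exposure of human HepaRG cells (0.5% DMSO vehicle, top 100 uM, half-log dilutions). Fitting was bidirectional relative to DMSO.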

[4] = read-out: Glutathione S-transferase M3 (GSTM3), GSTM3 (gene 2947); assay: LTEA_HepaRG_GSTM3: Life Technologies and Expression Analysis (LTEA) Assay for Glutathione S-transferase M3 (GSTM3) using HepaRG (AID 2283501)
In short: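 Differentiated human HepaRG cells were exposed in duplicate for 48 h in serum-free induction medium, 8 points from 100 uM top in half-log steps, 0.5% DMSO. GSTM3 mRNA was measured by TaqMan qRT-PCR, normalized to ACTB, GAPDH and POLR2A; bidirectional fit versus DMSO.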

[5] = read-out: Heat shock 70 kDa protein 1 (HSPA1A), gene 3303; assay: LTEA_HepaRG_HSPA1A: Life Technologies and Expression Analysis (LTEA) Assay for Heat shock 70 kDa protein 1 (HSPA1A) using HepaRG (AID 2283502)
In short: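 Cells were plated and cultured for 48 h, then switched to serum-free induction medium. Chemicals were added at eight half-log concentrations up to 100 uM for 48 h. RNA was then isolated and HSPA1A measured by qRT-PCR with bidirectional curve fitting against DMSO.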

[6] = read-out: Hypoxia-inducible factor 1-alpha (Homo sapiens) (UniProt Q16665); assay: LTEA_HepaRG_HIF1A: Life Technologies and Expression Analysis (LTEA) Assay for Hypoxia-inducible factor 1 (HIF1A) Trancription factor using HepaRG (AID 2283503)
In short: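 HIF1A transcript level read by qRT-PCR (ACTB, GAPDH, POLR2A normalization) after 48 h chemical exposure of HepaRG cultures. Eight half-log concentrations, top 100 uM, 0.5% DMSO vehicle, duplicates; bidirectional curve fit against DMSO baseline.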

HGF (gene 3082) = assay: LTEA_HepaRG_HGF: Life Technologies and Expression Analysis (LTEA) Assay for Hepatocyte Growth Facto (HGF) using HepaRG (AID 2283505)
In short: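 Differentiated HepaRG cells in serum-free induction medium exposed 48 h in duplicate, 8 half-log concentrations from 100 uM in 0.5% DMSO. HGF mRNA by qRT-PCR, normalised to ACTB, GAPDH, POLR2A; bidirectional fitting.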

[7] = read-out: Insulin Like Growth Factor 1 (IGF1), IGF1 (gene 3479); assay: LTEA_HepaRG_IGF1: Life Technologies and Expression Analysis (LTEA) Assay for Insulin Like Growth Factor 1 (IGF1) using HepaRG (AID 2283506)
In short: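 Cells are thawed, plated and cultured 48 h, then exposed in duplicate to chemical (highest 100 uM, half-log steps, 0.5% DMSO) for another 48 h. Total RNA is analysed by Fluidigm qRT-PCR for IGF1 expression relative to vehicle.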

[8] = read-out: Intercellular Adhesion Molecule 1 (ICAM1), ICAM1 (gene 3383); assay: LTEA_HepaRG_ICAM1: Life Technologies and Expression Analysis (LTEA) Assay for Intercellular Adhesion Molecule 1 (ICAM1) using HepaRG (AID 2283507)
In short: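 Differentiated human HepaRG cells in serum-free induction medium exposed 48 h in duplicate to 8 half-log concentrations (top 100 uM, 0.5% DMSO). ICAM1 mRNA quantified by TaqMan qRT-PCR, normalized to ACTB, GAPDH and POLR2A; bidirectional fitting versus DMSO.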

[9] = read-out: Insulin-like growth factor-binding protein 1 (IGFBP1), IGFBP1 (gene 3484); assay: LTEA_HepaRG_IGFBP1: Life Technologies and Expression Analysis (LTEA) Assay for Insulin-like growth factor-binding protein 1 (IGFBP1) using HepaRG (AID 2283508)
In short: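 HepaRG cells, plated 48 h then switched to serum-free induction medium, exposed in duplicate for 48 h to 8-point half-log series from 100 uM in 0.5% DMSO. mRNA measured by qRT-PCR, normalized to ACTB/GAPDH/POLR2A; bidirectional fit versus DMSO.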

[10] = read-out: Interleukin 6 (IL6), IL6 (gene 3569); assay: LTEA_HepaRG_IL6: Life Technologies and Expression Analysis (LTEA) Assay for Interleukin 6 (IL6) using HepaRG (AID 2283509)
In short: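 qRT-PCR read-out of IL6 transcript, normalized to three housekeeping genes, after 48 h chemical exposure of HepaRG cells; 8-point half-log series, top 100 uM, 0.5% DMSO vehicle. Bidirectional curve fitting against DMSO baseline.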

[11] = read-out: Interleukin 6 Receptor (IL6R), IL6R (gene 3570); assay: LTEA_HepaRG_IL6R: Life Technologies and Expression Analysis (LTEA) Assay for Interleukin 6 Receptor (IL6R) using HepaRG (AID 2283510)
In short: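 Cells were thawed, plated and cultured 48 h, then medium was changed to serum-free induction medium. Chemicals were added in duplicate (100 uM top, half-log steps, 0.5% DMSO) for 48 h. Lysates were analyzed by qRT-PCR for IL6R expression.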

[12] = read-out: Potassium channel subfamily K member 1 (KCNK1), KCNK1 (gene 3775); assay: LTEA_HepaRG_KCNK1: Life Technologies and Expression Analysis (LTEA) Assay for Potassium channel subfamily K member 1 (KCNK1) using HepaRG (AID 2283511)
In short: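 HepaRG, 48 h exposure, 8-pt half-log series top 100 uM, 0.5% DMSO vehicle, duplicates. Readout: KCNK1 transcript by qRT-PCR (Fluidigm array), housekeeping-normalized; bidirectional curve fit relative to DMSO baseline.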

[13] = read-out: Keratin 19 (KRT19), KRT19 (gene 3880); assay: LTEA_HepaRG_KRT19: Life Technologies and Expression Analysis (LTEA) Assay for Keratin 19 (KRT19) using HepaRG (AID 2283512)
In short: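 Differentiated HepaRG cells in serum-free induction medium, exposed 48 h in duplicate to 8 half-log concentrations up to 100 uM in 0.5% DMSO. KRT19 mRNA by qRT-PCR, normalized to ACTB, GAPDH, POLR2A; bidirectional fit vs DMSO.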

[14] = read-out: JUN Transcription Factor, JUN (gene 3725); assay: LTEA_HepaRG_JUN: Life Technologies and Expression Analysis (LTEA) Assay for JUN Transcription Factor using HepaRG (AID 2283513)
In short: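 Read-out is JUN transcript level by TaqMan qRT-PCR, normalized to ACTB, GAPDH and POLR2A, after 48 h chemical treatment of HepaRG cells. Concentration-response spanned eight half-log points up to 100 uM in 0.5% DMSO.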

[15] = read-out: Lipase C (LIPC), LIPC (gene 3990); assay: LTEA_HepaRG_LIPC: Life Technologies and Expression Analysis (LTEA) Assay for Lipase C (LIPC) using HepaRG (AID 2283514)
In short: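 HepaRG, 48 h exposure, 8-pt half-log series from 100 uM in 0.5% DMSO, duplicates. Readout: LIPC mRNA by Fluidigm qRT-PCR, housekeeping-normalized (ACTB/GAPDH/POLR2A). Gain or loss fitted bidirectionally against DMSO baseline.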

[16] = read-out: Lipoprotein lipase (LPL), LPL (gene 4023); assay: LTEA_HepaRG_LPL: Life Technologies and Expression Analysis (LTEA) Assay for Lipoprotein lipase (LPL) using HepaRG (AID 2283515)
In short: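 HepaRG, 48 h exposure, 8-pt half-log dilutions from 100 uM, 0.5% DMSO vehicle, duplicates; qRT-PCR (Fluidigm array) of LPL mRNA vs housekeeping genes; bidirectional curve fit relative to DMSO baseline.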

[17] = read-out: MicroRNA 122 (MIR122), gene 406906; assay: LTEA_HepaRG_MIR122: Life Technologies and Expression Analysis (LTEA) Assay for MicroRNA 122 (MIR122) using HepaRG (AID 2283516); also: the transcript read is the microRNA miR-122
In short: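 Human liver HepaRG cultures receive test chemicals for 48 h at eight half-log concentrations from 100 uM. Expression is quantified by qRT-PCR with ACTB/GAPDH/POLR2A normalization and fitted bidirectionally against 0.5% DMSO.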

[18] = read-out: matrix metalloproteinase-10 (MMP10), MMP10 (gene 4319); assay: LTEA_HepaRG_MMP10: Life Technologies and Expression Analysis (LTEA) Assay for matrix metalloproteinase-10 (MMP10) using HepaRG (AID 2283517)
In short: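 Transcript levels come from Fluidigm qRT-PCR normalized to three housekeeping genes, with curves fitted bidirectionally against 0.5% DMSO. Human HepaRG cells were dosed for 48 hours at concentrations up to 100 uM.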

[19] = read-out: 3-Hydroxy-3-Methylglutaryl-CoA Synthase 2 (HMGCS2), HMGCS2 (gene 3158); assay: LTEA_HepaRG_HMGCS2: Life Technologies and Expression Analysis (LTEA) Assay for 3-Hydroxy-3-Methylglutaryl-CoA Synthase 2 (HMGCS2) using HepaRG (AID 2283504)
In short: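 Human HepaRG cells in serum-free induction medium were exposed in duplicate for 48 h to 8-point half-log series from 100 uM top in 0.5% DMSO. HMGCS2 mRNA measured by TaqMan qRT-PCR, normalised to ACTB, GAPDH, POLR2A; bidirectional fit versus DMSO.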

Measured: outcome

Hypoxia-inducible factor 1-alpha (Homo sapiens), sequence (Q16665 whole entry, looked up): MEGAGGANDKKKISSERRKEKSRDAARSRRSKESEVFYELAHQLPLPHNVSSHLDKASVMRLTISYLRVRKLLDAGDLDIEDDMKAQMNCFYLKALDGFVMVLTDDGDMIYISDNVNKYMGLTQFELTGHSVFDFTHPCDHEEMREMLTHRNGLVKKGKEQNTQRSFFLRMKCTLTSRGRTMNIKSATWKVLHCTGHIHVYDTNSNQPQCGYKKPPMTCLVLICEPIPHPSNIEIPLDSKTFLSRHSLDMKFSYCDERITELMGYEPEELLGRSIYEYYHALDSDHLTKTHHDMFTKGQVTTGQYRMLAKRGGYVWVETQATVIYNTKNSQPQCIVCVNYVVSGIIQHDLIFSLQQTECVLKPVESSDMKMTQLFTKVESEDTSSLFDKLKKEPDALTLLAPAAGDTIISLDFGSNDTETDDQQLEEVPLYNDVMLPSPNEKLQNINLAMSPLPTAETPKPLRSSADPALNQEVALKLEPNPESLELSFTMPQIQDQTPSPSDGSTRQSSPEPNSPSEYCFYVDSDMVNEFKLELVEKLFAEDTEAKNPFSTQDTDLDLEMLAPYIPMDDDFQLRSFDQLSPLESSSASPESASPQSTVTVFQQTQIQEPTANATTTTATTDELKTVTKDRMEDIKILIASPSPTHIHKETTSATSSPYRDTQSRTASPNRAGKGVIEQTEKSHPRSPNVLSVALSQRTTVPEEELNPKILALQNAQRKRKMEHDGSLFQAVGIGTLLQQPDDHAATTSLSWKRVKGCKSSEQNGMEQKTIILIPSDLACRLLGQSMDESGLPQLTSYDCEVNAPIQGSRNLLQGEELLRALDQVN

O=NO
inactive: [1] | [2] | [3] | [4] | [5] | [6] | HGF (gene 3082) | [7] | [8] | [9] | [10] | [11] | [12] | [13] | [14] | [15] | [16] | [17] | [18]

CCOCCOCCO
inactive: [1] | [2] | [3] | [4] | [5] | [6] | HGF (gene 3082) | [7] | [8] | [9] | [10] | [11] | [12] | [13] | [14] | [15] | [16] | [17] | [18]

CCCC(=O)O
inactive: [1] | [2] | [3] | [4] | [5] | [6] | [19] | HGF (gene 3082) | [7] | [10] | [11] | [12] | [13] | [14] | [15] | [16] | [17] | [18]

CC(=O)OCC(COC(C)=O)OC(C)=O
inactive: [1] | [2] | [3] | [4] | [5] | [6] | [19] | HGF (gene 3082) | [7] | [10] | [11] | [12] | [13] | [14] | [15] | [16] | [17] | [18]
